Many of the other results were omitted from the sample, so hits are more common in it than they were.
mHTT-CaM PPI inh: disrupts binding of mutant huntingtin to calmodulin. P42858. inhibition, % at 15 µM. AlphaScreen His-mHTT/GST-CaM binding, luminescence. 190,000 tested, 3.6% active
Pf apPOL block: Pf-apPOL DNA polymerase inhibition. Recombinant Pf-apPOL, molecular beacon fluorescence, 1.5 h. inhibition, % at 10 µM. 210,000 tested, 0.25% active. AID 1794808
Large screens that a line does not name were inactive. Rule as the data show it: active = inhibition above about 50%; inactive = the rest.

O=C1NC(=O)/C(=C/c2cccc([N+](=O)[O-])c2)S1	none
O=C(Nc1ccc([N+](=O)[O-])cc1Br)C1CC(=O)N(c2ccc(F)cc2)C1 (stereo not drawn)	none
Cc1[nH]nc2nc(SCC(=O)NCc3ccco3)n(-c3ccc(Br)cc3)c(=N)c12	mHTT-CaM PPI inh 80
Cc1sc2cc(C(=O)N3CCOCC3)[nH]c2c1CN1CCOCC1	mHTT-CaM PPI inh 100
O=C(Nc1nc2c(Cl)cccc2s1)c1cc(=O)c2ccccc2o1	Pf apPOL block 50
O=C(NCc1cccs1)C(=O)NCC(O)c1ccsc1 (stereo not drawn)	none
Cc1ccc(/C=C/C23NC(=O)CCN2c2ccccc2C3(C)C)cc1 (stereo not drawn)	mHTT-CaM PPI inh 55
CCC1=NN(C(=O)c2cccc([N+](=O)[O-])c2)C(O)(c2ccc(Cl)cc2)C1 (stereo not drawn)	mHTT-CaM PPI inh 77
COC(=O)c1ccc(NC(=O)Cc2csc(NC(=O)Nc3ccccc3OC)n2)cc1	none
CC(C)(C)c1ccc(C(=O)ONC(=O)c2ccc(Cl)c(Cl)c2)cc1	none (no result: mHTT-CaM PPI inh)
CCC1c2ccc(C)n2CCN1C(=O)Nc1ccccc1Cl (stereo not drawn)	none
O[C@H]1CN(CC2CCCCC2)[C@@H](c2ccc(Cl)cc2)C[C@@H]1n1cc(C2CC2)nn1	mHTT-CaM PPI inh 54
Nc1cccc2c1NC(c1ccc(Cl)cc1)C1CCCC21 (stereo not drawn)	mHTT-CaM PPI inh 90.3
CCC(C)Nc1nc(C)nc2c1c(C)nn2-c1ccccc1 (stereo not drawn)	mHTT-CaM PPI inh 99.3
COc1ccc(NC(=O)C[C@H]2C(=O)N(Cc3cccnc3)C[C@@H]2Cc2ccccc2)cc1	none
CCOc1ccc(N=C(C)C2=C(O)c3ccccc3C2=O)cc1	none
Cc1ccc(C(=O)N2CC(=O)Nc3ccc(Br)cc3C2c2ccccc2)cc1C (stereo not drawn)	mHTT-CaM PPI inh 98.0
O=C(CCC1CCCN(C(=O)Nc2cccc(F)c2)C1)N1CCN(c2ccccc2)CC1 (stereo not drawn)	mHTT-CaM PPI inh 50
CCNC(=O)C1Cc2ccccc2N2CCN(c3cnccn3)CC12 (stereo not drawn)	none
O=C(CSc1nnc(-c2ccco2)c(-c2ccco2)n1)c1ccc(Cl)cc1	mHTT-CaM PPI inh 61
CC(C)N(C(=O)Cn1ccc(=N)c2ccccc21)C(C)C	none
CCCCc1ccc(NC(=O)NCCN2CCNC2=O)cc1	none (no result: mHTT-CaM PPI inh)
CCCOc1ccc(OCCSc2nc(N)cc(=O)[nH]2)cc1	none
CC(=O)N1CCC2(CC1)N=C(c1cc(Cl)ccc1O)CC(c1ccc(F)cc1)N2 (stereo not drawn)	mHTT-CaM PPI inh 100
Cc1ccc(C)n1-c1ccc2ncccc2c1	mHTT-CaM PPI inh 67
CC1CC(=O)Nc2ccccc2N1C(=O)CN1CCN(c2ccccn2)CC1 (stereo not drawn)	none (no result: mHTT-CaM PPI inh)
COC(=O)c1c(C)nn(C(=O)c2cccs2)c1-c1snnc1C	none (no result: mHTT-CaM PPI inh)
Nc1ccc(Nc2ccc([N+](=O)[O-])cc2S(=O)(=O)O)cc1	mHTT-CaM PPI inh 52
CC(C)(C)c1ccc(OCC(=O)Nc2ccc3oc(-c4ccncc4)nc3c2)cc1	Pf apPOL block 67.6
CCOc1ccc(NC(=O)C2CC(=O)N(CCc3c[nH]c4ccc(F)cc34)C2)cc1 (stereo not drawn)	none
O=C(Nc1ccccc1)c1ccc(NS(=O)(=O)c2ccc3c(c2)OCCO3)cc1	none
CCNC(=O)CN(Cc1ccccc1)S(=O)(=O)c1ccc(Cl)cc1	none
O=C(NCc1ccccn1)C1CCN(c2ncnc3c2nc2n3CCCCC2)CC1	none
COc1ccc(C2C(=C(O)c3ccc(Cl)cc3)C(=O)C(=O)N2CCN(C)C)cc1OC (stereo not drawn)	none
Cc1ccc2oc(C(=O)NCCc3cccs3)cc2n1	none
CC(C)(C)Nc1nc(-c2ccccc2O)nc2ccccc12	none
COc1ccc(OCC(O)CN2CCN(c3ccc(OC)cc3)CC2)cc1 (stereo not drawn)	none
COc1nc(-c2ccccc2)c2cc(Br)ccc2n1	none
COC(c1cccs1)c1c(C)[nH]c2ccccc12 (stereo not drawn)	mHTT-CaM PPI inh 60.0
CC1(CC(=O)Nc2ccccc2)NN=C(c2ccccc2)S1 (stereo not drawn)	mHTT-CaM PPI inh 73
c1ccc(Nc2nc(-c3ccc4c(c3)OCO4)cs2)nc1	none
C=C1CCN([C@H](C(=O)NCc2ccc(Cl)c(Cl)c2)C(C)C)S(=O)(=O)c2ccccc21	mHTT-CaM PPI inh 73.5
COc1ccc(-c2cn3ccn(-c4cccc(F)c4)c(=O)c3n2)cc1	none
Cc1cccc(N2CCN(C(=O)c3cccc([N+](=O)[O-])c3C)CC2)c1C	none
Cc1cc(O)c(C(C)C)cc1NC(=O)c1ccc(Cl)cc1	none
CCCNC(=O)N1CCCC1c1nc(-c2ccc(OC)cc2)no1 (stereo not drawn)	none
CCNC(=O)c1c2c(nc3ccccc13)CCC2	none
COc1ccccc1CC(=O)Nc1ccc(OC)c(OC)c1	none
O=S(=O)(c1ccc(Cl)s1)N1CCCC(c2nnc(C(F)(F)F)o2)C1 (stereo not drawn)	none
Cc1ccccc1-c1nc(C2CCN(C(=O)c3ccc(F)c(Cl)c3)CC2)no1	mHTT-CaM PPI inh 93.6
O=S(=O)(N=C1SCCS1)c1ccccc1	none
CCCN1CCN(C(=O)C2CC(=O)N(CCc3ccccc3)C2)CC1 (stereo not drawn)	none
O=C(NCc1cccs1)C(=O)Nc1ccon1	none
COc1cccc(CCNC2CC(=O)N(c3ccc(NC(C)=O)cc3)C2=O)c1 (stereo not drawn)	none
CC(=O)c1c(C(C)=O)c(C)n(CCc2c[nH]c3ccccc23)c1C	none
Cc1c(N=c2scc(-c3ccc(Cl)cc3)n2Cc2ccco2)c(=O)n(-c2ccccc2)n1C	mHTT-CaM PPI inh 60.0
Cc1cc2c(N3CCCC(C(=O)N4CCN(c5ccccc5)CC4)C3)nccc2s1 (stereo not drawn)	mHTT-CaM PPI inh 99.8
CC(=O)N1c2c(cc(Br)cc2S(=O)(=O)Nc2cccc(C(F)(F)F)c2)CC1C (stereo not drawn)	none
C=CCc1c(C)c(C#N)c2nc3ccccc3n2c1NCCCN(CC)CC	none
Nc1c(C(=O)Nc2ccc(Oc3ccccc3)cc2)nnn1Cc1ccccc1	none
COc1ccc(C2C3CCCC=C3C(C#N)=C(N)C2(C#N)C#N)cc1 (stereo not drawn)	none
CCCn1ccc2sc(C)c(C(=O)N3CCN(c4ccccc4)CC3)c2c1=O	none
Brc1ccc(C2CC(c3cccs3)Nc3nnnn32)cc1 (stereo not drawn)	none
Cc1cc2n(n1)CCC(=O)N2CCCC(=O)N1CCN(c2cc(Cl)ccc2C)CC1	mHTT-CaM PPI inh 84
CCOc1ccccc1NC(=O)C1c2ccccc2C(=O)N2CCc3ccccc3C12 (stereo not drawn)	none
COc1ccc(C(CC(=O)N2CCCC2)c2cnc3n2CCC(C)C3)cc1 (stereo not drawn)	none
CCCN1C(=O)S/C(=C/c2cn(CC(=O)N3CCOCC3)c3ccccc23)C1=O	none
O=[N+]([O-])c1ccc(C2Nc3c(cccc3[N+](=O)[O-])C3C=CCC32)cc1 (stereo not drawn)	none
COc1ccc(NC(=O)c2sc3nc(-c4ccc(OC)c(OC)c4)ccc3c2N)c(OC)c1	none
CCS(=O)(=O)c1ccccc1C(=O)Nc1nc2c(OC)ccc(C)c2s1	none
Cc1ccc(-c2nc(C(=O)N3CCCCCC3)cs2)n1C	none
CCc1ccc(OCC(O)CN2CCN(Cc3ccccc3)CC2)cc1 (stereo not drawn)	none
COc1ccccc1C(NC(C)=O)c1ccc2cccnc2c1O (stereo not drawn)	mHTT-CaM PPI inh 100
Cc1ccc(C)c(NC(=O)CN2CCC(c3nc(-c4cccc(F)c4)no3)CC2)c1	none
CCN1CCC2(CC1)N=C(c1ccc(F)cc1)CC(c1cc(Cl)ccc1O)N2 (stereo not drawn)	none
